Drawing on PubChem BioAssay (NCATS), this text covers max response for 10 molecules.

“And” between values parts separate entries of the source, which are not always exact repeats. Equal entries are not always repeated. Records with an inconclusive call do not appear. The source made the active and inactive calls. Calls come from the whole dose curve; as a rule, active = well fitted curve in the direction sought with a large enough effect; inconclusive = small, poorly fitted or top-dose-only effect, or another doubt; inactive = no such curve, though single readings can be large or run the other way.
% is set by controls: 0 for no effect and ±100 for the full control effect.

The nature of this experiment: qHTS Assay for Identifying Gametocytocidal Compounds (AID 743244).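 Note: actives lower the fluorescent signal which means gametocytes are killed.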 The settings on record: P. falciparum 3D7 stage III-V gametocytes, alamarBlue, 72 h; max response: hits give low values. A digest of the protocol:
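Late gametocytes (III–V), P. falciparum 3D7; 72 h drug, then 24 h alamarBlue; resazurin reduction read by fluorescence.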
In general terms: In qHTS, concentration-response curves come from the screen itself.
For `Cc1cc(O)c2c(c1)O[C@@]1(C)CC[C@H]3C(C)(C)CCCC34CO[C@@H]2[C@H]41` (stereo not given in full), the max response is 20.1% (inactive).
The same measure for `CC1=C(/C=C/C(C)=C/C=C/C(C)=C/C(=O)Oc2c(C)c(C)c3c(c2C)CC[C@@](C)(CCC[C@H](C)CCC[C@H](C)CCCC(C)C)O3)C(C)(C)CCC1`: 0.0927% (inactive); for `CCCCC(CC)CCC(CC(C)C)OS(=O)(=O)O` (stereo not given): 17.4% (inactive) and 3.69% (inactive); for `Nc1nc2c(c(=O)[nH]1)N(C=O)C(CNc1ccc(C(=O)N[C@@H](CCC(=O)O)C(=O)O)cc1)CN2` (stereo not given in full): 8.32% (inactive).
Next, `CC(C)(C)c1ccc(CN2CCN(C(c3ccccc3)c3ccc(Cl)cc3)CC2)cc1` (stereo not given): -2.06% (inactive); `CC(C)Cc1ccc([C@@H](C)C(=O)NS(C)(=O)=O)cc1`: 17.9% (inactive); `CC(C)[C@H](N)C(=O)OCC(CO)OCn1cnc2c(=O)[nH]c(N)nc21` (stereo not given in full): -1.87% (inactive).
Regarding `CC[C@H]1OC(=O)C[C@@H](O)[C@H](C)[C@@H](O[C@@H]2O[C@H](C)[C@@H](O[C@H]3C[C@@](C)(O)[C@@H](O)[C@H](C)O3)[C@H](N(C)C)[C@H]2O)[C@@H](CC=O)C[C@@H](C)C(=O)/C=C/C(C)=C/[C@@H]1CO[C@@H]1O[C@H](C)[C@@H](O)[C@@H](OC)[C@H]1OC`, the max response was 19.1% (inactive) and -3.87% (inactive).
As for `O=C(CCCN1CCN2CCCC2C1)c1ccc(F)cc1` (stereo not given), the max response is 7.46% (inactive).
Next, `Cn1cc(NC(=O)c2cc(NC(=O)c3cc(NC=O)cn3C)cn2C)cc1C(=O)NCCC(=N)N`: 6.22% (inactive).
